Calls of active or inactive are those of the source. The calls were made as follows: active = hit-call score of the fitted dose curve at least 0.9, where 1 is the maximum; inactive = score below 0.9.
Read-out: Thyroid Hormone Responsive (THRSP), THRSP (gene 7069)
Test: LTEA_HepaRG_THRSP: Life Technologies and Expression Analysis (LTEA) Assay for Thyroid Hormone Responsive (THRSP) using HepaRG (AID 2283536)
Conditions: mRNA level, 48 h; actives raise or lower the signal
Procedure: LTEA_HepaRG is a cell based, multiplexed-readout assay that uses HepaRG, a human liver cell line, with measurements taken at 48 hours after chemical dosing on a 96-well plate.LTEA_HepaRG_THRSP is one of 102 assay component(s) measured in the LTEA HepaRG cell culture assay. It is a marker of NR mediated metabolism.Data from the assay component LTEA_HepaRG_THRSP was analyzed into 1 endpoint. This assay endpoint, LTEA_HepaRG_THRSP, was analyzed with bidirectional fitting relative to DMSO as the negative control and baseline of activity. Using a type of inducible reporter, measures of mRNA induction for gain or loss-of-signal activity can be used to understand regulation of transcription factor activity. To generalize the intended target to other relatable targets, this assay endpoint is annotated to the growth factor intended target family, where the subfamily is NR mediated metabolism.
A total of 1060 chemcials from the ToxCast library were tested in eight-point concentration-response experiments. Cell culture and cytotoxicity assays were conducted at Thermo Fisher Scientific's Custom Services facility (Madison, WI). A single lot of human HepaRG cells (Thermo Fisher Scientific, Frederick, MD) was used for the cell culture experiments. 96-well format collagen type I coated plates of human HepaRG cells were prepared using established methods. Briefly, cryopreserved HepaRG cells were thawed, plated at a density of approximately 100,000 cells/well in HepaRG Thaw, Plate, and General Purpose media (HPRG770, Thermo Fisher Scientific), and incubated for 48 hours. 0.5% DMSO was selected as vehicle control to balance the requisite need of DMSO in HepaRG cultures to maintain differentiation (for example, baseline metabolism, proportions of hepatocytes vs. cholangiocytes), while enabling further hepatic receptor pathway activation (for example, PXR and CAR) in response to chemical exposure. 48 hours after plating, the culture medium was replaced with HepaRG Serum-Free Incudtion Media. Cells were exposed to each test chemical in duplicate and maintained in CO2 incubators for another 48 hours. Chemical plates were thawed to room temperature and 200x concentrations of treatment groups were prepared. 8-point conentration-reponse curves were made with the highest exposure at 100 uM, followed by half-log dilutions, all in 0.5% DMSO. Each test plate contained variouse controls, induction positive controls (1mM phenobarbital), cytotoxicity positive controls ([…] aflatoxin B1), vehicle controls (0.5% DMSO), and total lysis controls (0.5% DMSO). Cell morphology images were taken using an Essen IncuCyte FLR automated microscope, with six 96-well plates imaged in about 24 minutes. Images were captured and exported and JPEG files. Spent culture media was transfered to black-well plates for the LDH assay, and remaining media was sorted at -80 C for later use. Cells were treated with RLT buffer and frozen until shipped for gene expression analysis. Total RNA was isolated from the cell suspension in 75 uL of Buffer RLT (Qiagen, Germantown, MD 20874) by Quintiles/Expression Analysis (Durham, NC) using a custom isolation procedure. Total RNA from each plate well was transferred to a preamplification plate. Fluidigm's 96.96 Dynamic ArrayTM (Fluidigm, Amsterdam, the Netherlands) technology was used for gene expression analyses by quantitative reverse transcription polymerase chain reaction (qRT-PCR, performed by Quintiles/Expression Analysis, Durham, NC)89. Standard TaqManTM Assays (Applied Biosystems/ThermoFisher Scientific, Foster City, CA) were used to assess the expression of 93 genes selected based on their selectivity and sensitivity to important hepatic receptors known to be modulated by environmental chemicals; importance in human hepatocyte functionality; and hepatotoxicity. […]

Compound | outcome | AC50
Clc1ccc(Cl)cc1 | inactive | –
C=CC(=O)NCNC(=O)C=C | inactive | –
ClC(Cl)=C(c1ccc(Cl)cc1)c1ccc(Cl)cc1 | – | 77.6 µM (active)
Nn1cnnc1 | inactive | –
N#Cc1ccc(N(CC(N)=O)CC(F)(F)F)cc1C(F)(F)F | – | 0.103 µM (active)
CCNc1nc(NC(C)C)nc(SC)n1 | inactive | –
CCOP(=S)(OCC)SCSC(C)(C)C | inactive | –
CCCCCCCCCc1ccc(O)cc1 | inactive | –
ClC1=C(Cl)[C@]2(Cl)[C@@H]3[C@@H]4C[C@@H]([C@H]5O[C@@H]45)[C@@H]3[C@@]1(Cl)C2(Cl)Cl | – | 50 µM (active)
Cc1ccccc1O | inactive | –
O=C(O)C(F)(F)C(F)(F)C(F)(F)C(F)(F)C(F)(F)C(F)(F)C(F)(F)C(F)(F)F | – | 58.6 µM (active)
Cc1cc(O)ccc1Cl | inactive | –
ClC1=C(Cl)[C@]2(Cl)[C@@H]3[C@@H](Cl)[C@H]4O[C@H]4[C@@H]3C1(Cl)C2(Cl)Cl | inactive | –
CC1=C2C[C@H]3[C@@H](CC=C4C[C@@H](O)CC[C@@]43C)[C@@H]2CC[C@]12O[C@@H]1C[C@H](C)CN[C@H]1[C@H]2C | inactive | –
Cc1cccc([N+](=O)[O-])c1 | inactive | –
C1CC2OC2CC1C1CO1 (stereo not given) | inactive | –
O=S(=O)(O)C(F)(F)C(F)(F)C(F)(F)C(F)(F)C(F)(F)C(F)(F)F | inactive | –
CCOCCOC(C)=O | inactive | –
C[C@]12CCC(=O)C=C1CC[C@@H]1[C@@H]2CC[C@@]2(C)[C@H]1CC[C@]2(C)O | – | 0.81 µM (active)
Cc1cc(-c2ccc(N)c(C)c2)ccc1N | inactive | –

Compound | outcome | AC50
O=S(=O)(O)C(F)(F)C(F)(F)C(F)(F)C(F)(F)F | inactive | –
CCC(C)(CC)c1cc(NC(=O)c2c(OC)cccc2OC)on1 | – | 41.2 µM (active)
CC(C)(O)C(=O)Nc1ccc([N+](=O)[O-])c(C(F)(F)F)c1 | inactive | –
Cc1cccc(C)c1N | inactive | –
Nc1ccc(-c2ccc(N)cc2)cc1 | inactive | –
CCCN(CCC)N=O | inactive | –
CCCCCCCCOC(=O)c1ccccc1C(=O)OCCCCCCCC | inactive | –
COc1ccc(O)c(C(C)(C)C)c1 | inactive | –
Oc1ccc(Cl)cc1Cl | inactive | –
CC#Cc1cc(C)nc(Nc2ccccc2)n1 | – | 6.1 µM (active)
CCC(C)c1cc([N+](=O)[O-])cc([N+](=O)[O-])c1O (stereo not given) | – | 1.98 µM (active)
c1ccc(-c2ccccc2)cc1 | inactive | –
C[C@]12CCC(=O)C=C1CC[C@@H]1[C@@H]2CC[C@]2(C)C(=O)CC[C@@H]12 | – | 1.39 µM (active)
CN(C)CCO | inactive | –
O=NN(c1ccccc1)c1ccccc1 | inactive | –
O=C(O)C(F)(F)C(F)(F)C(F)(F)C(F)(F)C(F)(F)F | inactive | –
Cc1ccccc1[N+](=O)[O-] | inactive | –
Clc1ccc(C(c2ccccc2Cl)C(Cl)(Cl)Cl)cc1 (stereo not given) | – | 55.8 µM (active)
Oc1ccc(C(c2ccc(O)cc2)(C(F)(F)F)C(F)(F)F)cc1 | inactive | –
CC(c1ccc(O)cc1)(c1ccc(O)cc1)c1ccc(O)cc1 | – | 23.9 µM (active)

Reference: PubChem BioAssay (EPA / NIEHS)
